The text below walks through data of publication PMC7862700, “An all-to-all approach to the identification of sequence-specific readers for epigenetic DNA modifications on cytosine”.

Sequence of ETV5 (P41161 whole entry): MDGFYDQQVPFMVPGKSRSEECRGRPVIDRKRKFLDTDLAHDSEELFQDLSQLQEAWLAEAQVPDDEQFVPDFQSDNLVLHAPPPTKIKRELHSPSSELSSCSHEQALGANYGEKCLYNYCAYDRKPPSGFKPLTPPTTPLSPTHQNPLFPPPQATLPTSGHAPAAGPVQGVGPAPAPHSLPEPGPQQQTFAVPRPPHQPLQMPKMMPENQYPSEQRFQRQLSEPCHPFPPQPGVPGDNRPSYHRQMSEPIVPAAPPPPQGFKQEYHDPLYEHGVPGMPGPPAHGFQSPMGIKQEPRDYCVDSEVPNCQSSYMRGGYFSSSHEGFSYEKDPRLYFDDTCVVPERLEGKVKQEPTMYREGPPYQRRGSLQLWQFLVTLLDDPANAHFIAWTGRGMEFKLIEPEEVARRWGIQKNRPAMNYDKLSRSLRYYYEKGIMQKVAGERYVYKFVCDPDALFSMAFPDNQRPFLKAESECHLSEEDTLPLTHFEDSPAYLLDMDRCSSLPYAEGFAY
Sequence of HSF1 (Q00613 whole entry): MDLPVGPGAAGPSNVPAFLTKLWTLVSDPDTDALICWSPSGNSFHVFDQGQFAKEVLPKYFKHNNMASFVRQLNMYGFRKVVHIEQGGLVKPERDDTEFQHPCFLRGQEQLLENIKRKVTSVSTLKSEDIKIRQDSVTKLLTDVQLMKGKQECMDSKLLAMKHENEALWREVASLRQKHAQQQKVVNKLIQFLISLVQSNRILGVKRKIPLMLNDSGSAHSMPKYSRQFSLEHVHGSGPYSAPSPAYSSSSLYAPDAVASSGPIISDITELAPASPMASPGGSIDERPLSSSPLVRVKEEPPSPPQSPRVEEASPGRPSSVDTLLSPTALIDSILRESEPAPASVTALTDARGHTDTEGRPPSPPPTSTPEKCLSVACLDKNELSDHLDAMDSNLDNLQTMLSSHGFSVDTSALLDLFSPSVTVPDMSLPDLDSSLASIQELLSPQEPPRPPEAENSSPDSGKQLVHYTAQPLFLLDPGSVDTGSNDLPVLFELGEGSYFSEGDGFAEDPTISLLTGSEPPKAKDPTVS

The target of one experiment is T1, FEV (Homo sapiens, UniProt Q99581 1-238).
T1 sequence: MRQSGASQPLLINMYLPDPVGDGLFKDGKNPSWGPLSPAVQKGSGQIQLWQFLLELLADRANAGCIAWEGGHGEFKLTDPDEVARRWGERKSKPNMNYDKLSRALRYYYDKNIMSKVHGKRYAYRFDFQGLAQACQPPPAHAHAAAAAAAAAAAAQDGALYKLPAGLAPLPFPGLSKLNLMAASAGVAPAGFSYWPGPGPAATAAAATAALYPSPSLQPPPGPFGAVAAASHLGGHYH
As to the kind of experiment: DAPPL (digital affinity profiling via proximity ligation, sequencing); 10 mM Tris-HCl pH 7.5, 50 mM NaCl, 1 mM DTT, 4% glycerol, room temperature, 30 min; GST-TFs on glutathione beads, 16-mer random dsDNA library, 0.1% formaldehyde crosslink after washing; high values mean tight binding. As to conditions: protein: recombinant; tags: N-terminal GST; dsDNA, one strand shown. In outline:
(§1)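 Each value of binding signal is a hexamer's read frequency for a factor divided by the same hexamer's frequency in the tag-only sample. Barcoded, bead-captured GST fusions of human transcription factors made in yeast were pooled with that sample and incubated with 200 nmole of a random double-stranded 16-mer DNA library in Tris/NaCl/DTT/glycerol buffer at room temperature for 30 min. Washing, 0.1% formaldehyde crosslinking, proximity ligation, PCR and Illumina NextSeq500 sequencing followed.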
As for GTATTC, the binding signal is 1.18 fold enrichment (6-mer frequency, TF over GST control).

Consider CACTAT, for which the binding signal is 1.21 fold enrichment (6-mer frequency, TF over GST control).

Consider ATCATT, for which the binding signal is 1.08 fold enrichment (6-mer frequency, TF over GST control).

Consider CCTCAT, for which the binding signal is 1.26 fold enrichment (6-mer frequency, TF over GST control).

For the sequence ATATTC, the binding signal was 1.19 fold enrichment (6-mer frequency, TF over GST control).

Take CTCATC: the binding signal is 1.34 fold enrichment (6-mer frequency, TF over GST control).

Consider TTATTA, for which the binding signal was 1.09 fold enrichment (6-mer frequency, TF over GST control).

For the sequence TTTCTT, the binding signal is 1.23 fold enrichment (6-mer frequency, TF over GST control).

In the case of TCTTCA, the binding signal is 1.15 fold enrichment (6-mer frequency, TF over GST control).

With CATTAT, the binding signal was 1.18 fold enrichment (6-mer frequency, TF over GST control).

As to TGACTC, the binding signal was 1.36 fold enrichment (6-mer frequency, TF over GST control).

In the case of AAATTA, the binding signal was 1.19 fold enrichment (6-mer frequency, TF over GST control).

Consider CCTGAA, for which the binding signal was 1.4 fold enrichment (6-mer frequency, TF over GST control).

In the case of TCCGGA, the binding signal is 3.95 fold enrichment (6-mer frequency, TF over GST control).

On to AATTCT, for which the binding signal is 1.29 fold enrichment (6-mer frequency, TF over GST control).

Consider CTTTAA, for which the binding signal is 1.23 fold enrichment (6-mer frequency, TF over GST control).

As to TCGAAT, the binding signal was 1.03 fold enrichment (6-mer frequency, TF over GST control).

On to TGACAA, for which the binding signal was 1.22 fold enrichment (6-mer frequency, TF over GST control).

For the sequence TCCCGC, the binding signal was 1.46 fold enrichment (6-mer frequency, TF over GST control).

For TATCAG, the binding signal is 1.07 fold enrichment (6-mer frequency, TF over GST control).

As for ACTCCT, the binding signal is 1.47 fold enrichment (6-mer frequency, TF over GST control).

As to AATAGA, the binding signal was 1.07 fold enrichment (6-mer frequency, TF over GST control).

Take TATGGT: the binding signal was 1.24 fold enrichment (6-mer frequency, TF over GST control).

As for TAAGCT, the binding signal is 1.08 fold enrichment (6-mer frequency, TF over GST control).

As for AAATGC, the binding signal was 1.35 fold enrichment (6-mer frequency, TF over GST control).

TCTGTT: the binding signal is 1.29 fold enrichment (6-mer frequency, TF over GST control).

As for TCTCAT, the binding signal was 1.27 fold enrichment (6-mer frequency, TF over GST control).

In the case of CCCACG, the binding signal is 1.13 fold enrichment (6-mer frequency, TF over GST control).

Consider TGCACT, for which the binding signal is 1.51 fold enrichment (6-mer frequency, TF over GST control).

Take TTCATC: the binding signal was 1.21 fold enrichment (6-mer frequency, TF over GST control).

In the case of ATATTG, the binding signal is 1.33 fold enrichment (6-mer frequency, TF over GST control).

As for TGTTAC, the binding signal was 1.4 fold enrichment (6-mer frequency, TF over GST control).

Regarding TCCACT, the binding signal was 1.54 fold enrichment (6-mer frequency, TF over GST control).

As to TTGTAG, the binding signal is 1.02 fold enrichment (6-mer frequency, TF over GST control).

For the sequence AGAAGC, the binding signal is 1.14 fold enrichment (6-mer frequency, TF over GST control).

As for CTTCTA, the binding signal was 1.4 fold enrichment (6-mer frequency, TF over GST control).

For the sequence TCTATA, the binding signal was 1.15 fold enrichment (6-mer frequency, TF over GST control).

Consider ATTCCA, for which the binding signal is 1.07 fold enrichment (6-mer frequency, TF over GST control).

As to TAAACA, the binding signal is 1.18 fold enrichment (6-mer frequency, TF over GST control).

For the sequence ACCCGC, the binding signal is 1.24 fold enrichment (6-mer frequency, TF over GST control).

The next experiment has as its target ETV5 (Homo sapiens, UniProt P41161 1-510). Described as above. Particulars: protein: recombinant; tags: N-terminal GST; dsDNA, one strand shown. In outline: as §1
With GTATTC, the binding signal is 1.32 fold enrichment (6-mer frequency, TF over GST control).

CACTAT: the binding signal was 1.2 fold enrichment (6-mer frequency, TF over GST control).

Take ATCATT: the binding signal was 1.07 fold enrichment (6-mer frequency, TF over GST control).

As to CCTCAT, the binding signal is 1.31 fold enrichment (6-mer frequency, TF over GST control).

As to ATATTC, the binding signal is 1.27 fold enrichment (6-mer frequency, TF over GST control).

As to CTCATC, the binding signal is 1.34 fold enrichment (6-mer frequency, TF over GST control).

For TTATTA, the binding signal is 1.14 fold enrichment (6-mer frequency, TF over GST control).

On to TTTCTT, for which the binding signal is 1.22 fold enrichment (6-mer frequency, TF over GST control).

Regarding TCTTCA, the binding signal was 1.17 fold enrichment (6-mer frequency, TF over GST control).

For CATTAT, the binding signal is 1.09 fold enrichment (6-mer frequency, TF over GST control).

Consider TGACTC, for which the binding signal was 1.24 fold enrichment (6-mer frequency, TF over GST control).

For the sequence AAATTA, the binding signal was 1.26 fold enrichment (6-mer frequency, TF over GST control).

Regarding CCTGAA, the binding signal was 1.38 fold enrichment (6-mer frequency, TF over GST control).

On to TCCGGA, for which the binding signal was 2.83 fold enrichment (6-mer frequency, TF over GST control).

AATTCT: the binding signal is 1.28 fold enrichment (6-mer frequency, TF over GST control).

With CTTTAA, the binding signal was 1.24 fold enrichment (6-mer frequency, TF over GST control).

Turning to TCGAAT, the binding signal is 1.15 fold enrichment (6-mer frequency, TF over GST control).

For TGACAA, the binding signal is 1.22 fold enrichment (6-mer frequency, TF over GST control).

On to TCCCGC, for which the binding signal was 1.41 fold enrichment (6-mer frequency, TF over GST control).

Regarding TATCAG, the binding signal was 1.14 fold enrichment (6-mer frequency, TF over GST control).

Regarding ACTCCT, the binding signal is 1.38 fold enrichment (6-mer frequency, TF over GST control).

Turning to AATAGA, the binding signal was 1.07 fold enrichment (6-mer frequency, TF over GST control).

As for TATGGT, the binding signal was 1.38 fold enrichment (6-mer frequency, TF over GST control).

In the case of TAAGCT, the binding signal was 1.16 fold enrichment (6-mer frequency, TF over GST control).

In the case of AAATGC, the binding signal is 1.34 fold enrichment (6-mer frequency, TF over GST control).

With TCTGTT, the binding signal was 1.27 fold enrichment (6-mer frequency, TF over GST control).

As for TCTCAT, the binding signal was 1.39 fold enrichment (6-mer frequency, TF over GST control).

As for CCCACG, the binding signal is 1.22 fold enrichment (6-mer frequency, TF over GST control).

TGCACT: the binding signal was 1.37 fold enrichment (6-mer frequency, TF over GST control).

Turning to TTCATC, the binding signal was 1.28 fold enrichment (6-mer frequency, TF over GST control).

With ATATTG, the binding signal was 1.37 fold enrichment (6-mer frequency, TF over GST control).

As to TGTTAC, the binding signal is 1.47 fold enrichment (6-mer frequency, TF over GST control).

As to TCCACT, the binding signal is 1.49 fold enrichment (6-mer frequency, TF over GST control).

On to TTGTAG, for which the binding signal was 1.1 fold enrichment (6-mer frequency, TF over GST control).

Regarding AGAAGC, the binding signal was 1.12 fold enrichment (6-mer frequency, TF over GST control).

For the sequence CTTCTA, the binding signal is 1.46 fold enrichment (6-mer frequency, TF over GST control).

On to TCTATA, for which the binding signal was 1.17 fold enrichment (6-mer frequency, TF over GST control).

Turning to ATTCCA, the binding signal is 1.18 fold enrichment (6-mer frequency, TF over GST control).

Turning to TAAACA, the binding signal was 1.24 fold enrichment (6-mer frequency, TF over GST control).

For ACCCGC, the binding signal is 1.24 fold enrichment (6-mer frequency, TF over GST control).

Another experiment concerns the target HSF1 (Homo sapiens, UniProt Q00613 1-529). The experiment is described as above. As to conditions: protein: recombinant; tags: N-terminal GST; chain copies: 3; dsDNA, one strand shown. The essentials: as §1
GTATTC: the binding signal was 1.31 fold enrichment (6-mer frequency, TF over GST control).

For the sequence CACTAT, the binding signal was 1.05 fold enrichment (6-mer frequency, TF over GST control).

For the sequence ATCATT, the binding signal was 1.18 fold enrichment (6-mer frequency, TF over GST control).

As for CCTCAT, the binding signal is 1.08 fold enrichment (6-mer frequency, TF over GST control).

With ATATTC, the binding signal was 2.2 fold enrichment (6-mer frequency, TF over GST control).

For CTCATC, the binding signal was 1.27 fold enrichment (6-mer frequency, TF over GST control).

For the sequence TTATTA, the binding signal was 1.75 fold enrichment (6-mer frequency, TF over GST control).

For the sequence TTTCTT, the binding signal was 1.7 fold enrichment (6-mer frequency, TF over GST control).

For TCTTCA, the binding signal was 1.24 fold enrichment (6-mer frequency, TF over GST control).

As for CATTAT, the binding signal was 1.26 fold enrichment (6-mer frequency, TF over GST control).

On to TGACTC, for which the binding signal was 1.1 fold enrichment (6-mer frequency, TF over GST control).

Regarding AAATTA, the binding signal is 1.44 fold enrichment (6-mer frequency, TF over GST control).

In the case of CCTGAA, the binding signal is 1.54 fold enrichment (6-mer frequency, TF over GST control).

Take TCCGGA: the binding signal is 1.58 fold enrichment (6-mer frequency, TF over GST control).

Consider AATTCT, for which the binding signal is 2.25 fold enrichment (6-mer frequency, TF over GST control).

On to CTTTAA, for which the binding signal is 1.58 fold enrichment (6-mer frequency, TF over GST control).

Consider TCGAAT, for which the binding signal is 2.2 fold enrichment (6-mer frequency, TF over GST control).

Consider TGACAA, for which the binding signal is 1.06 fold enrichment (6-mer frequency, TF over GST control).

Take TCCCGC: the binding signal was 1.57 fold enrichment (6-mer frequency, TF over GST control).

Take TATCAG: the binding signal is 1.11 fold enrichment (6-mer frequency, TF over GST control).

In the case of ACTCCT, the binding signal is 1.36 fold enrichment (6-mer frequency, TF over GST control).

Take AATAGA: the binding signal is 1.34 fold enrichment (6-mer frequency, TF over GST control).

For the sequence TATGGT, the binding signal was 1.16 fold enrichment (6-mer frequency, TF over GST control).

As for TAAGCT, the binding signal was 1.91 fold enrichment (6-mer frequency, TF over GST control).

As for AAATGC, the binding signal was 1.09 fold enrichment (6-mer frequency, TF over GST control).

Take TCTGTT: the binding signal is 1.43 fold enrichment (6-mer frequency, TF over GST control).

For TCTCAT, the binding signal was 1.29 fold enrichment (6-mer frequency, TF over GST control).

CCCACG: the binding signal is 1.01 fold enrichment (6-mer frequency, TF over GST control).

Consider TGCACT, for which the binding signal was 1.02 fold enrichment (6-mer frequency, TF over GST control).

As to TTCATC, the binding signal is 1.29 fold enrichment (6-mer frequency, TF over GST control).

In the case of ATATTG, the binding signal is 1.19 fold enrichment (6-mer frequency, TF over GST control).

For TGTTAC, the binding signal was 1.12 fold enrichment (6-mer frequency, TF over GST control).

On to TCCACT, for which the binding signal was 1.47 fold enrichment (6-mer frequency, TF over GST control).

On to TTGTAG, for which the binding signal is 1.23 fold enrichment (6-mer frequency, TF over GST control).

In the case of AGAAGC, the binding signal was 1.96 fold enrichment (6-mer frequency, TF over GST control).

With CTTCTA, the binding signal is 3.31 fold enrichment (6-mer frequency, TF over GST control).

Turning to TCTATA, the binding signal was 1.4 fold enrichment (6-mer frequency, TF over GST control).

For ATTCCA, the binding signal was 2.28 fold enrichment (6-mer frequency, TF over GST control).

As for TAAACA, the binding signal was 1.29 fold enrichment (6-mer frequency, TF over GST control).

Regarding ACCCGC, the binding signal was 1.13 fold enrichment (6-mer frequency, TF over GST control).
